Laboratory results reported in the supplement of paper PMC10849652.
Targets with a hit are over-represented here; the source holds about 7,900 in all. About 0.6% of all pairs of compound and target were hits. Values without a mark were called inactive.

What was measured:
Experiment in all cases: log2 fold change, soluble protein after heating vs DMSO (PISA); higher = thermal stabilisation; K562 cells, 10 uM, 30 min; active = over 0.2 and 3.5 SD of the protein, either way, in both replicates (recomputed)
erlotinib = compound: C#Cc1cccc(Nc2ncnc3cc(OCCOC)c(OCCOC)cc23)c1 [erlotinib]
Summary of the method: (§1)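 Aliquots of K562 cells (2×10^6 cells/mL) treated with 10 μM compound for 30 min were heated for 3 min over 48°C-58°C. After pooling and extraction in PBS with 0.5% NP-40 at 4°C, soluble protein from a 21,000xg, 90 min spin was quantified by TMTpro 16plex LC-MS/MS with channel sums equalised. Thermal stability is expressed against control samples, from duplicates, as a log2 fold change.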

[1] = compound: C/C(=N\NC(=O)C1=CC(=CC=C1)S(=O)(=O)N2CCOCC2)/C3=C(C=CC(=C3)Cl)O
Summary of the method: as §1

[2] = compound: C1=CC(=C(C=C1Cl)C2=NC3=NC=CN=C3C(=N2)NC4=CC=NC=C4)F
Summary of the method: as §1

[3] = compound: C1=CC(=CC=C1C2=NC3=C(N2)C=C(C=C3)C(=O)N)OC4=CC=C(C=C4)Cl
Summary of the method: as §1

[4] = compound: C1=CC2=C(C=CC(=C2)/C=C\3/C(=O)NC(=NCC4=CC=CS4)S3)N=C1
Summary of the method: as §1

[5] = compound: C1=CC2=NC=CN=C2C=C1/C=C/3\C(=O)NC(=O)S3
Summary of the method: as §1

[6] = compound: C1=CC=C(C=C1)C2=NC(=C(N2)C3=CC=NC=C3)C4=CC(=C(C=C4)Cl)O
Summary of the method: as §1

[7] = compound: C1=CC=C2C(=C1)C3=NNC4=CC=CC(=C43)C2=O
Summary of the method: as §1

[8] = compound: C1CCN(C1)C(=O)NC2=CC=CC(=C2)NC3=NC=C(C(=N3)NCCC4=CN=CN4)Br
Summary of the method: as §1

[9] = compound: C1CN(CCC1(CC2=CC=C(C=C2)Cl)N)C3=NC=NC4=C3C=CN4
Summary of the method: as §1

IRAK-1-4 Inhibitor I = compound: C1COCCN1CCN2C3=CC=CC=C3N=C2NC(=O)C4=CC(=CC=C4)[N+](=O)[O-] [IRAK-1-4 Inhibitor I]
Summary of the method: as §1

ibrutinib = compound: C=CC(=O)N1CCC[C@@H](n2nc(-c3ccc(Oc4ccccc4)cc3)c3c(N)ncnc32)C1 [ibrutinib]
Summary of the method: as §1

[10] = compound: CC(=O)c1cnc2ccc(-c3cc(Cl)c(O)c(Cl)c3)nc2c1N[C@H]1CC[C@H](CN(C)C)CC1
Summary of the method: as §1

ralimetinib = compound: CC(C)(C)Cn1c(N)nc2ccc(-c3[nH]c(C(C)(C)C)nc3-c3ccc(F)cc3)nc21 [ralimetinib]
Summary of the method: as §1

[11] = compound: CC(C)(O)CC(=O)NCCn1ccc2ncnc(Nc3ccc(Oc4cccc(C(F)(F)F)c4)c(Cl)c3)c21
Summary of the method: as §1

[12] = compound: CC(C)C1=C2N=C(C=C(N2N=C1)NCC3=CC=CC=C3)NCCCCCCN
Summary of the method: as §1

[13] = compound: CC(C)C[C@@H](C=O)NC(=O)[C@H](CC(C)C)NC(=O)[C@H](CC(C)C)NC(=O)OCc1ccccc1
Summary of the method: as §1

pinometostat = compound: CC(C)N(C[C@H]1O[C@@H](n2cnc3c(N)ncnc32)[C@H](O)[C@@H]1O)[C@H]1C[C@@H](CCc2nc3cc(C(C)(C)C)ccc3[nH]2)C1 [pinometostat]
Summary of the method: as §1

[14] = compound: CC1=C(C(CC(=O)N1)C2=CC=C(C=C2)C(F)(F)F)C(=O)NC3=C(C=C4C(=C3)C=NN4)F
Summary of the method: as §1

[15] = compound: CC1=C(C2=C(C=C1)C(=O)C3=CC=CC=C3N2CCCN)C
Summary of the method: as §1

Chain of UniProt O15234 (O15234 whole entry, looked up): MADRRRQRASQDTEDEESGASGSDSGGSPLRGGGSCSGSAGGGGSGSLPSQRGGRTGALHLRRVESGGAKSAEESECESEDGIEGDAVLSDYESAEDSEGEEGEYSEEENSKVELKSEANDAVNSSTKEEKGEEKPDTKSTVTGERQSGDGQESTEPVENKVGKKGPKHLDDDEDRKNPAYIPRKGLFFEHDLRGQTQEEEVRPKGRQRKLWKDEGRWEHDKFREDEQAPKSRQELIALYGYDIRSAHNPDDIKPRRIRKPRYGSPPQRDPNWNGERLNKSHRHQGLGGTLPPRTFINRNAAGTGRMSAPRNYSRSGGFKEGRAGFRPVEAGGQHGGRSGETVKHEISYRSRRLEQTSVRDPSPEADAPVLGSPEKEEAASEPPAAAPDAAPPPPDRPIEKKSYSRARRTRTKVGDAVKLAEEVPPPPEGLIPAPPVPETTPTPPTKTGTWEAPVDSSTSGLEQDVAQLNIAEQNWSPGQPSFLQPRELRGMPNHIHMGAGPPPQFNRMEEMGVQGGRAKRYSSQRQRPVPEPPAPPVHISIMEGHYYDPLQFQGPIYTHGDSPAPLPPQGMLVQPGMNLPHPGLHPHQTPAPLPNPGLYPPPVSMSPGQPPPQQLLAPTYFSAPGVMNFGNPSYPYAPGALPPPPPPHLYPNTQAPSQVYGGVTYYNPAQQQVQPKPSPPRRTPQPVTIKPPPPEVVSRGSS
Chain of UniProt Q8N4Q1 (Q8N4Q1 whole entry, looked up): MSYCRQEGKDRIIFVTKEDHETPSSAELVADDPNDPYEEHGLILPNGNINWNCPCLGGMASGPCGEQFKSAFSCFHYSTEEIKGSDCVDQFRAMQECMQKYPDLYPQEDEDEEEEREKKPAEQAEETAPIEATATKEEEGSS
Chain of UniProt O15182 (O15182 whole entry, looked up): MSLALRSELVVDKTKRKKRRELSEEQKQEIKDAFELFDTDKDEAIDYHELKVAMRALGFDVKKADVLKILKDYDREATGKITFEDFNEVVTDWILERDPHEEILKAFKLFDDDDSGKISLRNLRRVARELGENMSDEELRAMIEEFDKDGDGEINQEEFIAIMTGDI
Chain of UniProt P50750 (P50750 whole entry, looked up): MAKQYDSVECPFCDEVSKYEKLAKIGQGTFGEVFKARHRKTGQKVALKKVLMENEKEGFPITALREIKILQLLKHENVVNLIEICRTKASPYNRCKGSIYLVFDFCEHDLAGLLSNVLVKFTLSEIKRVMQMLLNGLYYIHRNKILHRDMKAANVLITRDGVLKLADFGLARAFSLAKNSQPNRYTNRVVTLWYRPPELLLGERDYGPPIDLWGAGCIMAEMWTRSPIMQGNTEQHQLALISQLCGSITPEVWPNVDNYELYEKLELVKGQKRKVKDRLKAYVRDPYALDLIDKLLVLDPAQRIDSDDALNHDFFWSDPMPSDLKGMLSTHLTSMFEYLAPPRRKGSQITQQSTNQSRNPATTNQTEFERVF
Chain of UniProt Q70SY1 (Q70SY1 whole entry, looked up): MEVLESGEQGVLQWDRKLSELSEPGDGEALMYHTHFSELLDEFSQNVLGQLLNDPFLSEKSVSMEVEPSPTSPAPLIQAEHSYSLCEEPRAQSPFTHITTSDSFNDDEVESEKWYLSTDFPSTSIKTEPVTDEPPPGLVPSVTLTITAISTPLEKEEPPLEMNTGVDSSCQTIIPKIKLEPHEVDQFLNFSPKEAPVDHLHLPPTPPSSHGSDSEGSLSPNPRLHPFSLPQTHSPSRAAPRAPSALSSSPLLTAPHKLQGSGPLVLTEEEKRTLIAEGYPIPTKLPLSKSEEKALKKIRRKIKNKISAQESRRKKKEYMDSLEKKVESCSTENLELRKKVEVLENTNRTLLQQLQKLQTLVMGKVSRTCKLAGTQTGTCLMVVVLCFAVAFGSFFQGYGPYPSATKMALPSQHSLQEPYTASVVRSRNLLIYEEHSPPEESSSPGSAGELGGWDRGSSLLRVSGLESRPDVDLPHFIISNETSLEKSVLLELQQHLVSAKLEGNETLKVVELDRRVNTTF
Chain of UniProt P42574 (P42574 whole entry, looked up): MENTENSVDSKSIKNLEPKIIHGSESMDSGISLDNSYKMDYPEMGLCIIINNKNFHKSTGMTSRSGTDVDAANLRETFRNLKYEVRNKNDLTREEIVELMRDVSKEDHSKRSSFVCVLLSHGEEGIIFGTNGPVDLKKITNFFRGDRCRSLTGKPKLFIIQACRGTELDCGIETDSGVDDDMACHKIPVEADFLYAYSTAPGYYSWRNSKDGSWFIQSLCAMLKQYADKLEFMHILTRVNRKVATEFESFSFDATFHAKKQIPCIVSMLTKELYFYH
Chain of UniProt P23786 (P23786 whole entry, looked up): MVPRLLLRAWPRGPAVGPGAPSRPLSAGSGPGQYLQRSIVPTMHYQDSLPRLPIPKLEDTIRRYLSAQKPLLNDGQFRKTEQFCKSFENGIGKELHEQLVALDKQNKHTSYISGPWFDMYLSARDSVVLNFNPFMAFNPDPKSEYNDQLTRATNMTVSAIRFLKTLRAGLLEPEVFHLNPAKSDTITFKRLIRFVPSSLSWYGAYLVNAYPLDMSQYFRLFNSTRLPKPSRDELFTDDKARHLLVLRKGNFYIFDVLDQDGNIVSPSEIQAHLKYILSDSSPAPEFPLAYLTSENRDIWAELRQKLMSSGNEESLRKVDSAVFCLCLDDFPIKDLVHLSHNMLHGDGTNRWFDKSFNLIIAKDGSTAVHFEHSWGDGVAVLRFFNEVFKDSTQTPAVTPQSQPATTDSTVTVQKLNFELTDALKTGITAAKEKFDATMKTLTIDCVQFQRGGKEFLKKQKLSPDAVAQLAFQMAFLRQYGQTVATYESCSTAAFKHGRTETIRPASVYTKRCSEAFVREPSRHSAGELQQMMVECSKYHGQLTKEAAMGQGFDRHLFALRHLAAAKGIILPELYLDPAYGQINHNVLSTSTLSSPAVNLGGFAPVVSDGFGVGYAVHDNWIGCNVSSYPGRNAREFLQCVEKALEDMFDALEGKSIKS
Chain of UniProt O95628 (O95628 whole entry, looked up): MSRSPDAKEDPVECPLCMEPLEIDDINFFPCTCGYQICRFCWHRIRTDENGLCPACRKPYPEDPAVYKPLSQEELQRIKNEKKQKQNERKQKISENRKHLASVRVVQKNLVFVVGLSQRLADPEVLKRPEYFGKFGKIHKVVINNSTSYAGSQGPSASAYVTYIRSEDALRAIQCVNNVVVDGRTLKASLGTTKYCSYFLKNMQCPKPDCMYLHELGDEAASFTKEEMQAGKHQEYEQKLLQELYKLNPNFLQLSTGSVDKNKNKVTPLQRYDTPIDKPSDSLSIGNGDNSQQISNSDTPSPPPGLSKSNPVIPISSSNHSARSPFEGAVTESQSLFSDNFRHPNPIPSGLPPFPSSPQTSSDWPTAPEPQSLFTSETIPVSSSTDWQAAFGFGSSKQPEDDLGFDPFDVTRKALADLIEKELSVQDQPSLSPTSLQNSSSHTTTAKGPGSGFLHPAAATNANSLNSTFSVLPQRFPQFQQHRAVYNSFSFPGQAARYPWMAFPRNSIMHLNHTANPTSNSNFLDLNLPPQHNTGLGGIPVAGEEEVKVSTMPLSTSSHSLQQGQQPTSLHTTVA
Chain of UniProt P48730 (P48730 whole entry, looked up): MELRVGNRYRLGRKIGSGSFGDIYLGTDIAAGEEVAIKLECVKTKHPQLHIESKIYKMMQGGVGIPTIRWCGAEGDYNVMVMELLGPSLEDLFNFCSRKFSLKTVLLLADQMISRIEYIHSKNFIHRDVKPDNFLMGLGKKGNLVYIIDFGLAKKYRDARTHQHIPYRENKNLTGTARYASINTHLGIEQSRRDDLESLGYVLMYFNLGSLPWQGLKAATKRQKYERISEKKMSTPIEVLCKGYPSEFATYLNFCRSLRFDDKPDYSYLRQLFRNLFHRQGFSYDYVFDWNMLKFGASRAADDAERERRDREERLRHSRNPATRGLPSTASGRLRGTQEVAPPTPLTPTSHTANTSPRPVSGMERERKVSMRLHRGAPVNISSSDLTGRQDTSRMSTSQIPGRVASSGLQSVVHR
Chain of UniProt Q00534 (Q00534 whole entry, looked up): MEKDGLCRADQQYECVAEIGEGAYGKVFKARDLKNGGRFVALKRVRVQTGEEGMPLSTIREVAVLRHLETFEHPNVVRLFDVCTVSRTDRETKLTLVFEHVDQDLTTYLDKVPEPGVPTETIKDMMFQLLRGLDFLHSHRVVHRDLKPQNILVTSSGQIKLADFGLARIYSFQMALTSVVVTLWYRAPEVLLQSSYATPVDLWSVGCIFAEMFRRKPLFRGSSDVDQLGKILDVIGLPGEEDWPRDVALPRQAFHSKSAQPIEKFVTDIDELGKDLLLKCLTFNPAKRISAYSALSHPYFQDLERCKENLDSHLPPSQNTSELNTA
Chain of UniProt O95319 (O95319 whole entry, looked up): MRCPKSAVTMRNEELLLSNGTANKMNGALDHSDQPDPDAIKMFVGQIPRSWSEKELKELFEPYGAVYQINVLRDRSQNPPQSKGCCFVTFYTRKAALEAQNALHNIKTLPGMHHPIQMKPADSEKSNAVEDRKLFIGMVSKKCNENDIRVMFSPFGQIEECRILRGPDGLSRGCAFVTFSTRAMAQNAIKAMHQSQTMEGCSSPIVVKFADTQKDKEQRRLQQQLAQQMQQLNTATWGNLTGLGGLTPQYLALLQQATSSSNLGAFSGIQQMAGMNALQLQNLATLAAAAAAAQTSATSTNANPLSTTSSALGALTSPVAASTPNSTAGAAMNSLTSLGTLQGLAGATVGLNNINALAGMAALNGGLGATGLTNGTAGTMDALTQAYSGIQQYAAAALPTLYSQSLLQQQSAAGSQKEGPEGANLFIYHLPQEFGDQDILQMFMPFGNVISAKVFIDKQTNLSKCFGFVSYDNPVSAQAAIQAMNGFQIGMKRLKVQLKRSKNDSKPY
Chain of UniProt Q6P5X5 (Q6P5X5 whole entry, looked up): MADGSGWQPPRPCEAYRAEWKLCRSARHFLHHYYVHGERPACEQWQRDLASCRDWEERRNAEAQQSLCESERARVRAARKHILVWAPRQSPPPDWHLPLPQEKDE

Target | log2 fold change (erlotinib) | log2 fold change [1] | log2 fold change [2] | log2 fold change [3] | log2 fold change [4] | log2 fold change [5] | log2 fold change [6] | log2 fold change [7] | log2 fold change [8] | log2 fold change [9] | log2 fold change (IRAK-1-4 Inhibitor I) | log2 fold change (ibrutinib) | log2 fold change [10] | log2 fold change (ralimetinib) | log2 fold change [11] | log2 fold change [12] | log2 fold change [13] | log2 fold change (pinometostat) | log2 fold change [14] | log2 fold change [15]
CDK6 (UniProt Q00534) | -0.035 | 0 | -0.053 | 0.02 | 0.027 | 0.018 | -0.031 | 0.04 | 0.017 | -0.034 | -0.014 | 0.031 | 0.107 | 0.009 | -0.009 | -0.026 | 0.086 | 0.062 | 0.02 | -0.019
CSNK1D (UniProt P48730) | 0.033 | -0.02 | -0.143 | 0.011 | -0.05 | 0.051 | 0.165 | 0.258 | -0.035 | -0.086 | -0.041 | 0.002 | 0.768 (active) | 0.216 | -0.001 | -0.138 | 0.077 | 0.13 | 0.019 | 0.063
CPT2 (UniProt P23786) | -0.096 | -0.087 | 0.068 | 0.636 | 0.07 | 0.076 | 0.163 | 0.066 | 0.004 | 0.23 | 0.101 | 0.095 | 0.201 | -0.079 | -0.704 (active) | -0.488 | 0.16 | -0.145 | -0.051 | 0.256
C22orf39 (UniProt Q6P5X5) | -0.256 | -0.02 | -0.018 | 0.02 | -0.014 | 0.051 | -0.023 | -0.004 | 0.037 | 0.02 | 0.12 | 0.033 | -0.069 | -0.104 | 0.018 | -0.587 (active) | 0.126 | 0.035 | 0.014 | 0.213
CHCHD4 isoform 2 (UniProt Q8N4Q1) | -0.071 | 0.102 | -0.045 | -0.036 | -0.067 | 0.012 | -0.022 | 0.053 | -0.678 | 0.177 | 0.056 | 0.003 | 0.096 | -0.003 | 0.002 | 0.075 | 0.03 | -0.024 | -0.011 | -0.18
CNDP2 (UniProt Q96KP4) | 0.035 | -0.099 | 0.058 | 0.022 | 0.091 | -0.024 | 0.064 | 0.058 | 0.023 | 0.072 | 0.098 | 0.002 | -0.01 | 0.07 | -0.005 | -0.011 | -0.029 | -0.035 | -0.011 | 0.042
CELF2 isoform 3 (UniProt O95319) | -0.042 | -0.044 | 0 | 0.045 | 0.004 | 0.047 | 0.021 | 0.064 | -0.022 | 0.086 | 0.009 | -0.022 | 0.009 | 0.055 | -0.003 | -0.015 | 0.249 | -0.047 | -0.027 | 0.418 (active)
CNOT4 isoform 6 (UniProt O95628) | 0.004 | 0.06 | 0.026 | 0.014 | 0.03 | 0.003 | -0.007 | -0.043 | -0.011 | 0.044 | 0.044 | 0.016 | -0.062 | -0.048 | 0.002 | 0.038 | -0.019 | -0.025 | 0.018 | 0.051
CASP3 (UniProt P42574) | -0.014 | -0.021 | 0.238 | 0.006 | -0.005 | -0.001 | 0.086 | 0.015 | -0.028 | 0.093 | 0.074 | 0.008 | 0 | -0.022 | 0.043 | 0.048 | 0.067 | -0.076 | 0.011 | 0.05
CSTF2 (UniProt P33240) | 0.032 | -0.002 | -0.011 | 0.017 | 0.017 | 0.051 | -0.076 | 0.023 | 0.033 | -0.061 | 0.011 | 0.008 | 0.057 | -0.006 | 0.025 | 0.093 | -0.006 | -0.008 | 0 | 0.169
CASC3 (UniProt O15234) | -0.084 | -0.166 | -0.066 | 0.068 | 0 | -0.047 | 0.023 | -0.29 | 0.089 | 0.022 | -0.014 | 0.1 | 0.582 (active) | 0.07 | -0.023 | 0.411 | -0.036 | -0.005 | 0.012 | 0.206
CETN3 (UniProt O15182) | -0.098 | 0.009 | -0.065 | -0.022 | 0.027 | 0.077 | -0.12 | -0.055 | 0.041 | -0.125 | 0.031 | -0.022 | -0.006 | -0.075 | 0.035 | -0.038 | 0.039 | 0.016 | -0.002 | -0.18
CDK9 isoform 2 (UniProt P50750) | 0.043 | -0.005 | -0.174 | 0.024 | -0.084 | 0.05 | 0.059 | -0.076 | -0.001 | -0.059 | -0.02 | -0.017 | 0.233 | -0.008 | 0 | -0.113 | 0.044 | 0.157 | -0.03 | -0.144
CREB3L2 (UniProt Q70SY1) | 0.424 | 0.104 | 0.057 | -0.264 | 0.113 | -0.174 | -0.1 | -0.045 | -0.206 | 0.173 | 0.055 | 0.168 | -0.108 | -0.01 | -0.08 | 0.322 | 0.607 | -0.193 | -0.058 | 0.074
CDC42BPB (UniProt Q9Y5S2) | -0.005 | 0.221 | -0.071 | 0.069 | -0.047 | 0.027 | -0.024 | 0.04 | 0.017 | -0.221 | -0.022 | -0.167 | -0.637 (active) | 0.124 | 0.023 | -0.063 | -0.009 | 0.267 | -0.038 | 0.023
CCAR1 (UniProt Q8IX12) | 0.052 | 0.057 | -0.002 | 0.014 | 0.071 | 0.039 | -0.021 | 0.024 | 0.027 | -0.085 | 0.002 | 0.003 | -0.039 | -0.012 | -0.103 | -0.168 | 0.006 | -0.009 | -0.03 | 0.209
